From PubChem BioAssay AID1159580 (chemical genetic matrix, 2015)
The whole screen tested about 5,500 compounds, of which about 2,000 (36%) were called active. Not shown: some 18% with an inconclusive outcome. No stated cut-off is given here; in the data, active means normalized growth mostly below about 0.91 (no sharp cut-off); inconclusive means no clear call, values can overlap the other calls; inactive means mostly above about 0.92. The list shows a part of the results.

Experiment: chemical genetic growth profiling, strain panel (AID 1159580);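 further: tested at 20 µM; growth read once vehicle control cultures reached saturation at 30 °C; 1 = growth at the plate median or of vehicle wells; lower values mean less growth of the strain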
Details: S. cerevisiae deletion strains, growth OD

Measured: normalized growth

CC(=O)c1ccc(Cl)c(N=Cc2cc(Br)cc(Br)c2O)c1
active: locus YAR019C, strain CDC15, active compounds read low 0.107 | locus YBL105C, strain PKC1, active compounds read low 0.0938 | locus YBR135W, strain CKS1, active compounds read low 0.0994 | locus YBR136W, strain MEC1, active compounds read low 0.112 | locus YBR160W, strain CDC28, active compounds read low 0.127 | locus YDL017W, strain CDC7, active compounds read low 0.104 | locus YDL028C, strain MPS1, active compounds read low 0.12 | locus YDL101C, strain DUN1, active compounds read low 0.118 | locus YDL108W, strain KIN28, active compounds read low 0.127 | locus YDL132W, strain cdc53, active compounds read low 0.402 | locus YDL214C, strain PRR2, active compounds read low 0.106 | locus YDR052C, strain DBF4, active compounds read low 0.303 | locus YDR054C, strain cdc34, active compounds read low 0.166 | locus YDR226W, strain ADK1, active compounds read low 0.621 | locus YDR477W, strain SNF1, active compounds read low 0.109 | locus YER123W, strain YCK3, active compounds read low 0.115 | locus YER133W, strain GLC7, active compounds read low 0.105 | locus YFL009W, strain cdc4, active compounds read low 0.0929 | locus YFL029C, strain CAK1, active compounds read low 0.0974 | locus YFR003C, strain YPI1, active compounds read low 0.0995 | locus YFR019W, strain FAB1, active compounds read low 0.0995 | locus YFR028C, strain CDC14, active compounds read low 0.102 | locus YGR040W, strain KSS1, active compounds read low 0.103 | locus YGR052W, strain FMP48, active compounds read low 0.128 | locus YGR092W, strain DBF2, active compounds read low 0.102 | locus YHR030C, strain SLT2, active compounds read low 0.141 | locus YHR079C, strain IRE1, active compounds read low 0.124 | locus YHR082C, strain KSP1, active compounds read low 0.134 | locus YHR205W, strain SCH9, active compounds read low 0.00344 | locus YIL147C, strain SLN1, active compounds read low 0.104 | locus YJL095W, strain BCK1, active compounds read low 0.141 | locus YJL128C, strain PBS2, active compounds read low 0.0977 | locus YJL157C, strain FAR1, active compounds read low 0.0879 | locus YJR016C, strain ILV3, active compounds read low 0.0892 | locus YJR066W, strain TOR1 (second series), active compounds read low 0.091 | locus YJR066W, strain TOR1, active compounds read low 0.12 | locus YKL048C, strain ELM1, active compounds read low 0.114 | locus YKL067W, strain YNK1, active compounds read low 0.0955 | locus YKL101W, strain HSL1, active compounds read low 0.112 | locus YKL193C, strain SDS22, active compounds read low 0.0908 | locus YKL203C, strain TOR2, active compounds read low 0.113 | locus YLR113W, strain HOG1, active compounds read low 0.161 | locus YLR133W, strain CKI1, active compounds read low 0.0941 | locus YLR403W, strain SFP1, active compounds read low -0.00302 | locus YML070W, strain DAK1, active compounds read low 0.099 | locus YMR001C, strain CDC5, active compounds read low 0.0969 | locus YMR205C, strain PFK2 (second series), active compounds read low 0.0844 | locus YMR277W, strain FCP1, active compounds read low 0.0941 | locus YNL006W, strain LST8, active compounds read low 0.0893 | locus YNL020C, strain ARK1, active compounds read low 0.103 | locus YNL161W, strain CBK1, active compounds read low 0.0859 | locus YNL183C, strain NPR1, active compounds read low 0.119 | locus YNL207W, strain RIO2, active compounds read low 0.0975 | locus YNL222W, strain SSU72, active compounds read low 0.0926 | locus YNL307C, strain MCK1 (second series), active compounds read low 0.103 | locus YOL078W, strain AVO1, active compounds read low 0.0827 | locus YOL136C, strain PFK27, active compounds read low 0.102 | locus YOR061W, strain CKA2, active compounds read low 0.0946 | locus YOR119C, strain RIO1, active compounds read low 0.102 | locus YOR231W, strain MKK1, active compounds read low 0.119 | locus YOR329C, strain SCD5, active compounds read low 0.0861 | locus YPL031C, strain PHO85, active compounds read low 0.105 | locus YPL153C, strain RAD53, active compounds read low 0.0925 | locus YPL204W, strain HRR25, active compounds read low 0.0963 | locus YPL209C, strain IPL1, active compounds read low 0.0856 | locus YPL256C, strain CLN2, active compounds read low 0.144 | locus YPR025C, strain CCL1, active compounds read low 0.0958 | locus YPR106W, strain ISR1, active compounds read low 0.0925 | locus YPR111W, strain DBF20, active compounds read low 0.106 | strain NNK1, active compounds read low 0.102 | strain TSCII, active compounds read low 0.102
